FAS-TE inh: FAS thioesterase (human) inhibition | P49327 | recombinant FAS-TE, OMFH fluorogenic substrate, fluorescence endpoint | inhibition, % at 15 µM | 360,000 tested, 0.67% active | AID 602261;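 active = compounds whose normalised, plate-corrected inhibition of enzyme fluorescence in the single-dose primary screen is 50% or more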;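 also: 0% = DMSO with enzyme and 100% = substrate without enzyme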
Target sequence (P49327 whole entry, looked up): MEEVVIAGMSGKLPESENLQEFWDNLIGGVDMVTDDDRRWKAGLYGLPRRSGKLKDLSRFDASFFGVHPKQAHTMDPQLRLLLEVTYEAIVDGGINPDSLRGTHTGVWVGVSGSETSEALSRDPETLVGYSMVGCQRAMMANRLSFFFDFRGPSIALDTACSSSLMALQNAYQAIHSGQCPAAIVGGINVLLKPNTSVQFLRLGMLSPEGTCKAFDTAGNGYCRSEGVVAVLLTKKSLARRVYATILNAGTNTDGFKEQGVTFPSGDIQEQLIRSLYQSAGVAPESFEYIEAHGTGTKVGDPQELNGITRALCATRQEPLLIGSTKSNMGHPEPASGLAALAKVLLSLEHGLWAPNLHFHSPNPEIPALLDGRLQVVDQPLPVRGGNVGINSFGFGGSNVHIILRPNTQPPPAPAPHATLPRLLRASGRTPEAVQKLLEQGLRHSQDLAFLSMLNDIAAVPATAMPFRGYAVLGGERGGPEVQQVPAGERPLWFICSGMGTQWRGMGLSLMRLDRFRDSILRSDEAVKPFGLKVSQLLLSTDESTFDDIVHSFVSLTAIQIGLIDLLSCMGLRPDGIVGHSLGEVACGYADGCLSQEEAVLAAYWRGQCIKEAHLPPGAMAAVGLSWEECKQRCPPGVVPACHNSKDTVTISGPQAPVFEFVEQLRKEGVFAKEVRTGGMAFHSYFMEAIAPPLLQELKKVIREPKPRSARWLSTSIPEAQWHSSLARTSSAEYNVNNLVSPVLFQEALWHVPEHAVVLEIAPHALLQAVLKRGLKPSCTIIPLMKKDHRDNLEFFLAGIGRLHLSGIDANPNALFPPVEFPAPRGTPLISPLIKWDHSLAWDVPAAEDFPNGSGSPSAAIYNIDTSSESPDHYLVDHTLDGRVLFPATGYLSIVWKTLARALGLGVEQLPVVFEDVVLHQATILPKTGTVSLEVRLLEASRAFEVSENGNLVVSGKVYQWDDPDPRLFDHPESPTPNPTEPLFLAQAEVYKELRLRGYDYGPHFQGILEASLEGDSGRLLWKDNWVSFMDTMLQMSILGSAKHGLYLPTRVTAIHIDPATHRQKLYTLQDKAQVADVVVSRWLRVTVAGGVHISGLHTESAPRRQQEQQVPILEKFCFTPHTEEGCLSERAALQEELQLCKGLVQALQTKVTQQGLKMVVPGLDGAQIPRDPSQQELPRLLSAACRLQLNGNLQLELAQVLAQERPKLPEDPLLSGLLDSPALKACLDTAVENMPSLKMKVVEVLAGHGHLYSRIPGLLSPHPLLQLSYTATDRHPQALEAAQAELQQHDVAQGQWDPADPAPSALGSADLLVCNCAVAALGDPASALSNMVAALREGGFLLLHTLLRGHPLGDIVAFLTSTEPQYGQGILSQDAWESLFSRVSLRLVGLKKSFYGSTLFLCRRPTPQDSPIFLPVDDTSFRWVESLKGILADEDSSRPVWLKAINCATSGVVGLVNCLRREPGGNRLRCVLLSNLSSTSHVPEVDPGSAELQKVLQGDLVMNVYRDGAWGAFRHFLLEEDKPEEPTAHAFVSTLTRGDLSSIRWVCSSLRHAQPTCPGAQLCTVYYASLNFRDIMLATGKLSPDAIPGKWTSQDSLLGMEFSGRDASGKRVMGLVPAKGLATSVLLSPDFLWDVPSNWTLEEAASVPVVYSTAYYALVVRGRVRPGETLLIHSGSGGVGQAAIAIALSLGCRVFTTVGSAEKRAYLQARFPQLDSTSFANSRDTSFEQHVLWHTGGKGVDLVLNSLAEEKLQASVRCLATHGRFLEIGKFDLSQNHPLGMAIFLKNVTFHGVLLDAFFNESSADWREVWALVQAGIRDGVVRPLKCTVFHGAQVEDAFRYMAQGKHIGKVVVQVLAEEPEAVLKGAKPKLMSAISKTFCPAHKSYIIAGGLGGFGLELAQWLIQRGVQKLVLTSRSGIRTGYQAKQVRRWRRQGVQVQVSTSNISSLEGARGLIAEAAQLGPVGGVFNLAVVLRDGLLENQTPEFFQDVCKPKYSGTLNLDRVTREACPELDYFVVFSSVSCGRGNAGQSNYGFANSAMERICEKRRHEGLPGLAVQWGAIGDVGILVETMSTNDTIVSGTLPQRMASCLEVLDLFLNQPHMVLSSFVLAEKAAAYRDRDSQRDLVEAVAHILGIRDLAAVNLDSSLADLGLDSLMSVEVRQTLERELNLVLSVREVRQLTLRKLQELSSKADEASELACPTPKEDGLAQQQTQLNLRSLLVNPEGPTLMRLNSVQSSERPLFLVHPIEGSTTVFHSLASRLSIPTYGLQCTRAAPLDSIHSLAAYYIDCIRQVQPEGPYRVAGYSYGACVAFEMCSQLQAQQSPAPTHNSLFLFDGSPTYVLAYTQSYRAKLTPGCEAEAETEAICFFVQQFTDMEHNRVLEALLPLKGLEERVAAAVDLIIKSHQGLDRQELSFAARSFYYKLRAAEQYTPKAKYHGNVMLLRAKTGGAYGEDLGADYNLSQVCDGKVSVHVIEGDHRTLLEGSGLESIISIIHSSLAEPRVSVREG
GRIN3A LBD mod: modulates the human NR3A ligand-binding domain; 340,000 tested, 2.5% active; Tm shift relative to glycine control, % at 25 µM; AID 1259313; NR3A LBD differential scanning fluorimetry, Tm shift; 0% = protein alone, 100% = glycine-bound protein;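 active = melting temperature shift of at least 10% of the positive control shift, at one fixed dose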
MIN6 prolif: induces beta-cell replication in MIN6 cells | AID 2380 | 330,000 tested, 0.29% active | MIN6 cells proliferation, ATPlite luminescence, 48 h; cells starved in 0.2% serum; 100% = growth in 10% serum | proliferation, % at 10 µM;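 active = compounds whose signal lies at least 3.5 SD above the mean of all wells on their plate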;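 also: 0% = DMSO-treated cells in low-serum medium and 100% = 10% serum control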
pCIP destab: p/CIP protein destabilization. 290,000 tested, 0.01% active. decrease of EGFP signal, % at 10 µM. Q05BA5. F442A p/CIP-EGFP cells, EGFP fluorescence, 16 h;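 active = EGFP signal decrease of at least 30% at 10 µM or well 3 SD below plate mean, unless failing retest; inactive = the rest, including hits failing retest or dose response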
MPTP block: blocks calcium-induced mitochondrial swelling. isolated mouse mitochondria, Ca2+ swelling absorbance, 30 min. inhibition, % at 10 µM. 360,000 tested, 1.4% active. AID 602449;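 active = inhibition of 50% or more, scaled per plate between neutral and stimulator controls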;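 also: 0% = DMSO wells given calcium and 100% = 1 mM EGTA wells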
MPTP counter: Rhodamine 123 counter-screen of mitochondrial pore hits; AID 624504; isolated mitochondria, membrane potential, Rhodamine 123 fluorescence; inhibition, % at 10 µM; shares compounds with MPTP block; 5,000 tested, 78% active; in the data active = inhibition above about 22%;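 also: 0% = DMSO vehicle and 100% = positive control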
MPTP swell DR: dose response confirmation of mitochondrial permeability transition pore inhibitors | shares compounds with MPTP block | IC50, µM | AID 651561 | 780 tested, 58% active | isolated mitochondria swelling, absorbance; in the data active = IC50 below about 20 µM
MPTP counter DR: active in counter-screen for permeability transition pore inhibitors. shares compounds with MPTP block. isolated mitochondria counterscreen, fluorescence read-out. IC50, µM. 780 tested, 49% active. AID 651564; in the data active = IC50 below about 80 µM
* = called active by the depositor. In the library only some 4.1% were active in any assay of this set; here they are far more common.

`Nc1ccc(S(=O)(=O)Nc2ccc(C(=O)c3ccccc3)cc2)cc1` gave FAS-TE inh 0.1, GRIN3A LBD mod -7.9, MIN6 prolif 0.5, pCIP destab -8.7 and MPTP block -0.1.
`Cc1nc(Nc2ccc3c(c2)OCCO3)c2c(C)c(C)sc2n1` gave FAS-TE inh 3.1, GRIN3A LBD mod -1.7, MIN6 prolif -0.5, pCIP destab 0.5 and MPTP block -1.8.
For Cc1ccc(C2=NC(=O)/C(=C/c3cc(O)c(O)c(Br)c3)S2)cc1 the results were FAS-TE inh 31.2, GRIN3A LBD mod 4.3, MIN6 prolif -4.7, pCIP destab -7.2, MPTP block 114.1* and MPTP counter 36.1*.
`C[C@@H](CN1CCC[C@H]1CN1C(N)=NC[C@@H]1Cc1ccccc1)N1C[C@@H](Cc2ccccc2)N(CCc2ccc(Cl)c(Cl)c2)C1=N` gave FAS-TE inh -121.3, GRIN3A LBD mod -1.3, MIN6 prolif -3.4, MPTP block 74.3* and MPTP counter 7.8.
Screening c1ccc2c(c1)oc1c(-c3ccc4nccn4c3)cccc12 returned FAS-TE inh 2.1 and MPTP block 0.2.
Screening Cc1ccc(Nc2nc(NCCCN3CCOCC3)nc(N)c2[N+](=O)[O-])cc1C returned FAS-TE inh 8.7, GRIN3A LBD mod -4.9, MIN6 prolif 1.9, pCIP destab -0.3, MPTP block 66.6*, MPTP counter -4.2, MPTP swell DR >100 and MPTP counter DR >80.
S=C(Nc1ccccc1)Nc1ccc(Cl)cc1Cl was read as FAS-TE inh -9.0, GRIN3A LBD mod 3.5, MIN6 prolif 0.0, pCIP destab -3.5, MPTP block 60.7* and MPTP counter 79.3*.
COc1ccc(/C=C/C(=O)OCC(=O)NCc2ccco2)cc1OC was read as FAS-TE inh -6.8, GRIN3A LBD mod -1.1, MIN6 prolif 1.2, pCIP destab 1.3 and MPTP block 1.8.
Screening CCN(CC)S(=O)(=O)c1ccc(Cl)c(C(=O)Nc2ccc(Cl)cc2[N+](=O)[O-])c1 returned FAS-TE inh 32.9, GRIN3A LBD mod -4.8, MIN6 prolif 0.0, pCIP destab -24.0, MPTP block 91.0* and MPTP counter 91.7*.
For S=C(Nc1ccc(Oc2ccc(NC(=S)NC3CCCCC3)cc2)cc1)NC1CCCCC1 the results were FAS-TE inh 31.5, GRIN3A LBD mod 31.9*, MIN6 prolif -2.9, pCIP destab -15.0, MPTP block 70.4* and MPTP counter 52.0*.
COc1ccc(/C=N/NC(=O)CN(Cc2ccccc2)S(=O)(=O)c2ccc3c(c2)OCCO3)cc1 was read as FAS-TE inh 26.3, GRIN3A LBD mod -12.5, MIN6 prolif 0.0, pCIP destab -4.2 and MPTP block 5.8.
For CCOc1cc(CNCCSc2nnnn2C)cc(Br)c1OCc1ccccc1 the results were FAS-TE inh -7.6, GRIN3A LBD mod -5.7, MIN6 prolif -5.2, pCIP destab -10.2 and MPTP block 16.9.
`Cc1ccc(NCC(=O)Nc2ccc(Br)cc2)cc1C` gave FAS-TE inh 1.0, GRIN3A LBD mod 1.1, MIN6 prolif -2.6, pCIP destab -3.2 and MPTP block 2.6.
Screening CC(=O)N1c2ccccc2S(=O)(=O)c2c1ccc1ccccc21 returned FAS-TE inh 24.7, GRIN3A LBD mod 1.9 and MPTP block -0.5.
Screening O=C(N/N=C/c1cccc2ccccc12)c1ccncc1 returned FAS-TE inh -3.3, GRIN3A LBD mod -16.0, MIN6 prolif -1.6, pCIP destab 3.2 and MPTP block 3.5.
For COc1ccc(Cl)cc1-c1cc(C(=O)Nc2ccccc2)[nH]n1 the results were FAS-TE inh 16.7 and MPTP block 1.6.
`COc1ccccc1C1=NOC(C(=O)N2CCN(C(=O)c3ccco3)CC2)C1` (stereo not given) gave FAS-TE inh -4.7, GRIN3A LBD mod 1.5, MIN6 prolif 2.4, pCIP destab -4.1 and MPTP block -0.9.
`c1cncc(C2Nc3ccccc3-c3nc4ccccc4n32)c1` (stereo not given) gave FAS-TE inh 0.4, GRIN3A LBD mod -12.6, MIN6 prolif -2.8, pCIP destab -4.0, MPTP block 59.0* and MPTP counter 88.1*.

High-throughput results deposited in PubChem BioAssay by Sanford-Burnham Center for Chemical Genomics.
